Results filed as inconclusive are left out. Some structures have more than one record in an assay (separate samples or runs), and their calls can disagree. Calls of active or inactive are those of the source. Unless noted, calls come from the whole dose curve; as a rule, active = well fitted curve in either direction with a large enough effect (not every such curve was filed as active); inconclusive = small, poorly fitted or top-dose-only effect, or another doubt; inactive = flat fitted curve, though single readings scatter.
Experiments:
[1] = AP1 Signaling Pathway (AID 357); conditions: ME-180 AP-1-bla reporter, EGF-induced, beta-lactamase ratio, 5 h; at 7.69 µM (top of the series) unless noted;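 note: ME-180 reporter cells stimulated with EGF at its EC50 level; % is set by controls: 0 for no effect and ±100 for the full control effect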
Method in brief: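 Titration-series screen for positive or negative modulators of EC50 EGF-induced signaling in ME-180 cells carrying an AP-1-driven beta-lactamase reporter. After 5 hours at 37 degrees Celsius, CCF4 460nm/530nm emission ratio gave %Activity; AC50 values derived.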

[2] = NFAT Signaling Pathway (AID 444); conditions: Jurkat NFAT-bla M1, carbachol, beta-lactamase ratio, 5 h;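 note: carbachol stimulus at about its EC50 of 1 µM final; % is set by controls: 0 for no effect and ±100 for the full control effect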
Method in brief: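 Jurkat cells carrying an NFAT-driven β-lactamase reporter and co-transfected muscarinic M1 receptor were treated with compound plus carbachol (1 uM final, an EC50 level) for 5 h at 37 °C. CCF4 loading followed for 1 h at RT; 460/530 nm ratio gave %activity.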

[3] = Stat Signaling Pathway (AID 446); conditions: ME-180 SIE beta-lactamase reporter, IL-6 stimulated, 5 h;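 note: ME-180 cervical cancer cells given 40 pM IL-6 alongside compound; SIE-controlled beta-lactamase reporter measured as 460/530 nm FRET emission ratio; % is set by controls: 0 for no effect and ±100 for the full control effect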
Method in brief: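 Reporter line: ME-180 cervical carcinoma, SIE-beta-lactamase. Treatment: compound with 40 pM IL-6, 5 hrs, 37 C, in low-serum OPTI-MEM with 10 mM HEPES pH 7.3. Detection: 460/530 nm fluorescence.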

[4] = biological target: Glucocorticoid receptor (Homo sapiens) (UniProt P04150); experiment: GR-GFP Redistribution (AID 450;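 active = compounds whose dose series gives a full or clear partial fitted curve of increased nuclear translocation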; note: potency is the fitted concentration of half-maximal effect); conditions: U2OS GR-GFP nuclear translocation, laser cytometry, 2 h
[5] = biological target: Glucocorticoid receptor (Homo sapiens) (UniProt P04150); experiment: GR-EFC Redistribution (AID 451; calls by dose curve; note: potency is the fitted concentration of half-maximal effect); conditions: CHO-K1 GR-EFC translocation, beta-gal luminescence, 2 h
Method in brief: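 CHO-K1 cells stably expressing nuclear-localized β-gal enzyme acceptor and GR fused C-terminally to the enzyme donor fragment; ligand-driven nuclear translocation restores β-gal by complementation. Compounds titrated up to 46 uM final, 2 h at 37 °C; luminescence read.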

[6] = qHTS Assay for Lipid Storage Modulators (AID 1519; calls by dose curve); conditions: Drosophila S3 cells, BODIPY lipid droplet/cell ratio, laser cytometry, cells loaded with oleic acid
Method in brief: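 Cells seeded at 5,000 per well were treated with compounds over a concentration series and loaded with oleic acid (400 uM, as added). Lipid droplet fluorescence (488 nm excitation, 500-530 nm channel) was read by laser-scanning cytometry and normalized to 20 uM Triacsin C.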

[7] = biological target: Cytochrome P450 1A2 (Homo sapiens) (UniProt P05177); experiment: p450-cyp1a2 (AID 410; calls by dose curve; note: potency is the fitted concentration of half-maximal effect;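 for activity change, negative = inhibition: -100% = full effect of reference inhibitor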)
Method in brief: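 Human CYP1A2 (20nM) demethylated Luciferin-ME at its Km (100uM) in 100mM KPO4. After 10 min compound preincubation, NADPH regeneration ran the reaction 60 min at room temperature. Luciferin was read by luminescence, normalized to 57 uM furafylline.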

[8] = biological target: 3',5'-cyclic-AMP phosphodiesterase 4B (Homo sapiens) (UniProt Q07343); experiment: qHTS Assay for Inhibitors of PDE-IV (AID 607; active = well fitted activation curve with a large enough effect in the main read-out, with a control signal flat, not every such curve was filed as active; note: % of control where 0% means no effect)
Method in brief: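 Cell-based read-out of cAMP via a modified cyclic nucleotide-gated channel and membrane potential dye (535/590 nm) in HEK293 cells expressing PDE4 endogenously. Compounds tested up to 22.9 uM final; 100 uM RO 20-1724 reference.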

[9] = biological target: Mitogen-activated protein kinase 10 (Mus musculus) (UniProt Q61831); experiment: JNK3 AlphaScreen Assay (AID 530);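 note: kinase came from lysate of stimulated human HepG2 cells; signal reports phosphorylation of biotinylated GST-cJun 1-79 at Ser73 with 10 µM ATP; % is set by controls: 0 for no effect and ±100 for the full control effect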
Method in brief: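 JNK3 came from HepG2 lysates pre-activated with IL-1beta and TNF-alpha and phosphorylated biotinylated GST-cJun (1-79) at 10 uM ATP, pH 7.6, room temperature. Compounds were titrated. AlphaScreen signal used anti-phospho-cJun (Ser73) antibody.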

[10] = biological target: ATP-dependent 6-phosphofructokinase (Trypanosoma brucei brucei) (UniProt O15648); experiment: qHTS Assay to Find Inhibitors of T. brucei phosphofructokinase: hit validation (AID 492961; active = well fitted curve in the direction sought with a large enough effect; an effect the other way counts as inactive or inconclusive)
Method in brief: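 Reaction: 0.1 M triethanolamine pH 8.0, 5 mM MgCl2, F6P 0.5 mM, ATP 0.1 mM, PFK 1.25 nM, 45 min RT. Read-out: ADP-Glo luminescence. Analysis: concentration-response fits, classed by r2 and efficacy.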

[11] = biological target: Luciferin 4-monooxygenase (Photinus pyralis) (UniProt P08659); experiment: Biochemical firefly luciferase enzyme assay for NPC (AID 624030; active = well fitted curve in the direction sought with a large enough effect; an effect the other way counts as inactive or inconclusive;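 note: purified P. pyralis luciferase at 10 nM with luciferin and ATP substrate; 0% = DMSO and -100% = full luciferase inhibition by PTC124 control; nearly all actives have a fitted effect of over 70% in size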)
Method in brief: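 Counter-screen for direct inhibition of the luciferase enzyme by approved-drug library compounds, run at 10 nM enzyme in 50 mM Tris acetate (final). Luminescence was read within 5 min of enzyme-buffer addition and normalized to PTC124 versus DMSO (0%).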

[12] = qHTS profiling for inhibitors of Plasmodium falciparum proliferation (AID 504749; active = well fitted curve in the direction sought with a large enough effect; an effect the other way counts as inactive or inconclusive;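 note: 0% = DMSO vehicle and full inhibition = artemisinin control; nearly all actives have a fitted effect of over 60% in size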); conditions: P. falciparum in erythrocytes, SYBR Green DNA, 72 h, at 12.8 µM (top of the series)
Method in brief: (§1)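 P. falciparum-infected erythrocytes (0.3% parasitemia, 2.5% hematocrit final) were exposed to compounds for 72 h at 37 C in 5% CO2, then lysed with SYBR Green buffer overnight at room temperature; parasite DNA fluorescence was normalized to artemisinin and DMSO controls.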

AS120 = experiment: as above; conditions: P. falciparum in erythrocytes, SYBR Green DNA, 72 h; series mostly up to 28.7 µM
Method in brief: as §1

CP238 = experiment: as above; conditions: P. falciparum in erythrocytes, SYBR Green DNA, 72 h; series mostly up to 12.8 µM
Method in brief: as §1

CP265 = experiment: as above; conditions: P. falciparum in erythrocytes, SYBR Green DNA, 72 h; series mostly up to 12.8 µM
Method in brief: as §1

FAB9 = experiment: as above; conditions: P. falciparum in erythrocytes, SYBR Green DNA, 72 h; series mostly up to 12.8 µM
Method in brief: as §1

[13] = biological target: Ubiquitin carboxyl-terminal hydrolase 1 (Homo sapiens) (UniProt O94782); experiment: Inhibitors of USP1/UAF1: Pilot qHTS (AID 504865; active = well fitted curve in the direction sought with a large enough effect; an effect the other way counts as inactive or inconclusive;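 note: rhodamine fluorescence freed from ubiquitin-rhodamine substrate followed over time; top concentration of the series differs between compounds; % is set by controls: 0 for no effect and ±100 for the full control effect; nearly all actives have a fitted effect of over 35% in size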)
Method in brief: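 Kinetic fluorescence assay: 1nM USP1/UAF1, 15 min compound preincubation, then 150nM Ub-Rho; 480/540 nm.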

[14] = at 7.69 µM (top of the series) unless noted
[15] = measured here: cell count channel max response
[16] = measured here: lipid channel max response

Chain of Glucocorticoid receptor (Homo sapiens) (P04150 whole entry, looked up, the tested form may be a part): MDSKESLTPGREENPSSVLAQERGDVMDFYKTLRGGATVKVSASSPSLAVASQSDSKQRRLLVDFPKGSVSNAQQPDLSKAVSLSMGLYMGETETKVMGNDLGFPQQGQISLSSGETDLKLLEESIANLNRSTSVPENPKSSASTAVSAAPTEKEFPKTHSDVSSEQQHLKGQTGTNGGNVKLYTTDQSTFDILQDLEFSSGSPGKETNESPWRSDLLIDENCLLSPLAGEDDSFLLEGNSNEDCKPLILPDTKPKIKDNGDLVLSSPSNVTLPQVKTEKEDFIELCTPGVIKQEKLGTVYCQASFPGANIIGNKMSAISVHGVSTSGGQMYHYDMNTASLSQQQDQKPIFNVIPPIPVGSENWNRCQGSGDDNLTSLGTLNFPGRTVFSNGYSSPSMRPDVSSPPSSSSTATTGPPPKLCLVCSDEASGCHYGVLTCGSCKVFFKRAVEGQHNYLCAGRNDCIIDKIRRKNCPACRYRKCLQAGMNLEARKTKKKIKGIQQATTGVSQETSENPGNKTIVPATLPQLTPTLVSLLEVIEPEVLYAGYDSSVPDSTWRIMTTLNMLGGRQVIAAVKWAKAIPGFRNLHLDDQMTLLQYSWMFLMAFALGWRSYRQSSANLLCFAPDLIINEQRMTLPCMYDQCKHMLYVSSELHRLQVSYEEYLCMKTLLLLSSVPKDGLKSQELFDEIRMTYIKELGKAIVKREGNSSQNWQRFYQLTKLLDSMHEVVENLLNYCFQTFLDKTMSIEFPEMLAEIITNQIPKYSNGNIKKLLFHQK
Chain of Cytochrome P450 1A2 (Homo sapiens) (P05177 whole entry, looked up): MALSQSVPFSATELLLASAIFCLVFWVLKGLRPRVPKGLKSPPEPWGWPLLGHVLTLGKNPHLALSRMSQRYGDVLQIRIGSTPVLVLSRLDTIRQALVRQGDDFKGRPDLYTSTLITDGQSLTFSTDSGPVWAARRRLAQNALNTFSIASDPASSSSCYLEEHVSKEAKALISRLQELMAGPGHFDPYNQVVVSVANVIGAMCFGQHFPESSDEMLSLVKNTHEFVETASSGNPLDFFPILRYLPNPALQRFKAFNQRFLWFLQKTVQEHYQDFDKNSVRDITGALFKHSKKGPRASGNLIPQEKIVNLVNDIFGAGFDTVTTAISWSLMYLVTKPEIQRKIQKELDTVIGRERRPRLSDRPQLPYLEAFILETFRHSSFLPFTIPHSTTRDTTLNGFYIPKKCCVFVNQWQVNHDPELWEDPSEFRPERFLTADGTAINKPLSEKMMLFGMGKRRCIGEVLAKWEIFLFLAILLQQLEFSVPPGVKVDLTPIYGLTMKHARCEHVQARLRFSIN
Chain of 3',5'-cyclic-AMP phosphodiesterase 4B (Homo sapiens) (Q07343 whole entry, looked up): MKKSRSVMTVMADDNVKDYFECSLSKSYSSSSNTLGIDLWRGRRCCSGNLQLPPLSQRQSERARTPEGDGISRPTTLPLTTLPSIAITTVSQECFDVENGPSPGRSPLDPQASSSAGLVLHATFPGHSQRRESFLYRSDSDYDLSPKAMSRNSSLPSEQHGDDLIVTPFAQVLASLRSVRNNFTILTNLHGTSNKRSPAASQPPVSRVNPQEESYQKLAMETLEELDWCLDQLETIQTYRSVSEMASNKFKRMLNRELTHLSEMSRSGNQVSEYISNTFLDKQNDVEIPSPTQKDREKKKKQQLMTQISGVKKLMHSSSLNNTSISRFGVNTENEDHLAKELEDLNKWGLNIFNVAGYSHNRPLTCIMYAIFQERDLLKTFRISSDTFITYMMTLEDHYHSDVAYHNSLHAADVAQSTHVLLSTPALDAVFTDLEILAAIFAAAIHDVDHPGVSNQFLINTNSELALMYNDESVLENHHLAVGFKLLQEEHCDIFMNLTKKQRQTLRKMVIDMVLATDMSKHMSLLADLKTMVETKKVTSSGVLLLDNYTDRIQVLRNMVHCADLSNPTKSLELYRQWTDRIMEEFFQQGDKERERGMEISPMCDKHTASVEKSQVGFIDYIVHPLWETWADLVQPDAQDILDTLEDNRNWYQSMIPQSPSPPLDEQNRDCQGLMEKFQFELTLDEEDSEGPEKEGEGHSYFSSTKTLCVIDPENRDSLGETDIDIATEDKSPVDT
Chain of Ubiquitin carboxyl-terminal hydrolase 1 (Homo sapiens) (O94782 whole entry, looked up): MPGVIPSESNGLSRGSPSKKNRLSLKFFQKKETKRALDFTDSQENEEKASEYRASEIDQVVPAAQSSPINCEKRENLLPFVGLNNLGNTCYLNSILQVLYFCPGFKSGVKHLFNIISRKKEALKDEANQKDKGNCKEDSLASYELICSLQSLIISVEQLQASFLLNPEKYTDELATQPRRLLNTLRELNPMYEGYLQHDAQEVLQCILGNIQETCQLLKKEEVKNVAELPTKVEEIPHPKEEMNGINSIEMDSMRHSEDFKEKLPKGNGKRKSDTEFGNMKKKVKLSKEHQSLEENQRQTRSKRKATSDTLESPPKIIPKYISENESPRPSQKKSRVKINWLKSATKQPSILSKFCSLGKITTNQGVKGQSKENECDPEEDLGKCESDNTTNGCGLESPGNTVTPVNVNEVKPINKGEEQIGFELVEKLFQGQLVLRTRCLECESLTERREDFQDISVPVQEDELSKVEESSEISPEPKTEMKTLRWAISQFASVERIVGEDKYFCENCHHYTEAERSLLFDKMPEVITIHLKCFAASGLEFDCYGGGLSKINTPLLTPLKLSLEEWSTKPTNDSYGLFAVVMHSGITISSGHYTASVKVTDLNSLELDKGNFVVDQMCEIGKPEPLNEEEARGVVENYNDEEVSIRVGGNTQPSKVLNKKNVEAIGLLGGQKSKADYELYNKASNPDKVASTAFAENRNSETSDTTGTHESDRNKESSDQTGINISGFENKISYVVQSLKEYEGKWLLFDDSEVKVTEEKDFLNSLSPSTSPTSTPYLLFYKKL
Chain of Luciferin 4-monooxygenase (Photinus pyralis) (P08659 whole entry, looked up): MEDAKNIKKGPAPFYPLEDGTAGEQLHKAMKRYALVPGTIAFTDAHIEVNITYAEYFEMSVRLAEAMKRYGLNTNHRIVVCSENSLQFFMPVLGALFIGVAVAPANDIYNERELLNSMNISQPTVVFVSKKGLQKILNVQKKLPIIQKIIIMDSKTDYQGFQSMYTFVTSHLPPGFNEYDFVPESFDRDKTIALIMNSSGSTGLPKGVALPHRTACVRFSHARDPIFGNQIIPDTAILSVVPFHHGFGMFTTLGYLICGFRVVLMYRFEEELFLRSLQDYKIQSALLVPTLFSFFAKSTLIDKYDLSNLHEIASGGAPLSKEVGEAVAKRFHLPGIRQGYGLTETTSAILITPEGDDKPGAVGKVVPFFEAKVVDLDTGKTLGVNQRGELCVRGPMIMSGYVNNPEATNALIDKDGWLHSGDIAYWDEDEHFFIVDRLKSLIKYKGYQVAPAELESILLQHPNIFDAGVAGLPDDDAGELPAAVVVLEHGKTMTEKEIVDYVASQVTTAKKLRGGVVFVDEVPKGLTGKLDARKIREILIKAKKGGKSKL
Chain of ATP-dependent 6-phosphofructokinase (Trypanosoma brucei brucei) (O15648 whole entry, looked up): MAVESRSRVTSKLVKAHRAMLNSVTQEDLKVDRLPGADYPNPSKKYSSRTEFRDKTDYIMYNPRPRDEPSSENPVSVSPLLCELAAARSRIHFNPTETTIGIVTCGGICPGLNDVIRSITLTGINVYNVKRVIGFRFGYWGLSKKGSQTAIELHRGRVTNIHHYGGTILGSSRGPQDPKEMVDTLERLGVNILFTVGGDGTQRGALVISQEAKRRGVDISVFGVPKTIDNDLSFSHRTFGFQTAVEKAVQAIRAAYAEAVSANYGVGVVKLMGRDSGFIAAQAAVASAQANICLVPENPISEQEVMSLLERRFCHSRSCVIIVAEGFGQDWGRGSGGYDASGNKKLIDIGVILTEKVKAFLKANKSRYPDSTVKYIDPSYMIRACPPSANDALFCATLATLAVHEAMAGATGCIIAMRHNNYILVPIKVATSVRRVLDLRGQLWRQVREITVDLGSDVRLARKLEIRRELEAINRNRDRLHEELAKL

COc1ccccc1CNc1ncncc1-c1ccc(N(C)C)cc1
activity change, negative = inhibition [1]: -14.4% (inactive) | activity change, negative = inhibition [2, 14]: -2.91% (inactive) | activity, negative = inhibition [3, 14]: -7.61% (inactive) | Potency [4]: > 46 µM (inactive) | Potency [5]: > 46 µM (inactive) | activity change, negative = inhibition ([6]; at 57.5 µM (top of the series)): 7.79% (inactive) | max response [6, 15]: -12.6% | max response [6, 16]: -7.14%

COc1ccccc1CNc1ncnc2ccc(-c3ccc(N(C)C)cc3)cc12
Potency [7]: 0.794 µM (active) | activity, negative = inhibition [3, 14]: -7.61% (inactive) | Potency [4]: > 46 µM (inactive) | Potency [5]: > 46 µM (inactive) | Potency [8]: inactive | activity change, negative = inhibition ([6]; at 57.5 µM (top of the series)): 3.4% (inactive) | max response [6, 15]: -18% | max response [6, 16]: -15%

c1ccc2c(N3CCNCC3)nc(-c3ccoc3)nc2c1
activity change, negative = inhibition [1]: 0.826% (inactive) | activity change, negative = inhibition [2, 14]: -11.1% (inactive) | activity, negative = inhibition [3, 14]: 28% (inactive) | Potency [4]: > 46 µM (inactive) | Potency [5]: > 46 µM (inactive) | Potency [9]: inactive | activity change, negative = inhibition ([6]; at 57.5 µM (top of the series)): 8.78% (inactive) | max response [6, 15]: 9.44% | max response [6, 16]: 17.6%

O=C(c1cccc(F)c1)N1CCC2(CCCN(C(c3ccccc3)c3ccccc3)C2)CC1
Potency [7]: 6.31 µM (active) | activity, negative = inhibition [3, 14]: 17.2% (inactive) | Potency [5]: > 46 µM (inactive) | Potency [9]: inactive | Potency [8]: inactive | activity change, negative = inhibition ([6]; at 57.5 µM (top of the series)): 2.12% (inactive) | max response [6, 15]: 14.6% | max response [6, 16]: 19.7%

CC[C@@]12CCCN3CCc4c(n(c5ccccc45)C(=O)C1)[C@H]32
Potency [7]: 10 µM (active) | activity change, negative = inhibition [7]: -9.8% [at 2.29 µM] (inactive) | activity change, negative = inhibition ([2]; at 7.69 µM (top of the series)): -5.89% (inactive) | activity change, negative = inhibition ([2]; at 17.2 µM (top of the series)): -3.8% (inactive) | activity, negative = inhibition ([3]; at 7.69 µM (top of the series)): 8.55% (inactive) | activity, negative = inhibition ([3]; at 17.2 µM (top of the series)): 14.6% (inactive) | Potency [9]: inactive | Potency [8]: inactive | activity change, negative = inhibition ([6]; at 25.7 µM (top of the series)): -0.21% (inactive) | max response [6, 15]: -16.7% | max response [6, 16]: -14% | outcome [10]: inactive | outcome [11]: inactive | activity, negative = inhibition ([12]; parasite line A): 14.8% (inactive) | activity, negative = inhibition ([12]; parasite line B): -2.22% (inactive) | Potency (AS120): inactive | Potency (CP238): inactive | Potency (CP265): inactive | Potency (FAB9): inactive

CN(C)C(=O)c1ccc(-c2nc(NCc3cccnc3)c3ccccc3n2)cc1
Potency [7]: 10 µM (active) | activity change, negative = inhibition [2, 14]: 9.73% (inactive) | Potency [4]: > 46 µM (inactive) | Potency [5]: > 46 µM (inactive) | Potency [9]: inactive | Potency [8]: inactive | activity change, negative = inhibition ([6]; at 57.5 µM (top of the series)): 8.76% (inactive) | max response [6, 15]: 17% | max response [6, 16]: 24.6% | Potency [13]: inactive

CN(C)Cc1ccccc1-c1cncnc1NCc1ccccc1
activity change, negative = inhibition [1]: 9.42% (inactive) | activity, negative = inhibition [3, 14]: -4.85% (inactive) | Potency [5]: > 46 µM (inactive) | Potency [9]: inactive | Potency [8]: inactive | activity change, negative = inhibition ([6]; at 57.5 µM (top of the series)): 4.16% (inactive) | max response [6, 15]: 9.37% | max response [6, 16]: 10.2% | Potency [13]: inactive

O=C(c1ccco1)N1CCC2(CC1)CCN(c1ccncc1)CC2
activity change, negative = inhibition [1]: -14.6% (inactive) | activity, negative = inhibition [3, 14]: 11.2% (inactive) | Potency [5]: > 46 µM (inactive) | Potency [9]: inactive | Potency [8]: inactive | activity change, negative = inhibition ([6]; at 57.5 µM (top of the series)): 3.95% (inactive) | max response [6, 15]: -3.62% | max response [6, 16]: 0.777%

Source: PubChem BioAssay (NCATS)
